# Measurements from the supplement of paper PMC3545927.
# This is one part of the list. The true hit rate is not given.
# B1: NG9 (peptide)
# chain: CALEVLFQGPAGNASASA
# B2: HC133 (peptide)
# chain: CAEVVESTWVAGNASASA
# B3: HC1815 (peptide)
# chain: CADHMEECSQAGNASASA
# B4: HC1522 (peptide)
# chain: CACRAAGLQDAGNASASA
# B5: HC2505 (peptide)
# chain: CASTLCSAHLAGNASASA
# B6: FS-3023 (peptide)
# chain: CARPRRQGEVAGNASASA
# B7: FS-3152 (peptide)
# chain: CARDRRSPAEAGNASASA
# B8: FS-1965 (peptide)
# chain: CARPRRSEKQAGNASASA
# B9: FS-3021 (peptide)
# chain: CARPRRGIIFAGNASASA
# B10: FS-2949 (peptide)
# chain: CARIFRHSSVAGNASASA
# B11: FS-2030 (peptide)
# chain: CARIFRSSDFAGNASASA
# B12: FS-2148 (peptide)
# chain: CARIFRSIKQAGNASASA
# B13: HC924 (peptide)
# chain: CAWYELTPAEAGNASASA
# B14: FS-2904 (peptide)
# chain: CARDLRGLAEAGNASASA
# B15: HC234 (peptide)
# chain: CAAARALAHGAGNASASA
# B16: HC2418 (peptide)
# chain: CAEVPCHRPTAGNASASA
# B17: HC2517 (peptide)
# chain: CASTSCSAHLAGNASASA
# B18: HC1177 (peptide)
# chain: CAAEITGHVKAGNASASA
# B19: FS-1692 (peptide)
# chain: CARDRRQATEAGNASASA
# B20: FS-2581 (peptide)
# chain: CARPRRPASPAGNASASA
# B21: FS-3025 (peptide)
# chain: CARPRRSSTQAGNASASA
# B22: FS-2743 (peptide)
# chain: CARPRRGSTAAGNASASA
# B23: FS-2627 (peptide)
# chain: CADARRSPDQAGNASASA
# B24: FS-1763 (peptide)
# chain: CARPRRRYYPAGNASASA
# B25: FS-3026 (peptide)
# chain: CARPRRSTSPAGNASASA
# B26: FS-1764 (peptide)
# chain: CARPRRSPAQAGNASASA
# B27: HC643 (peptide)
# chain: CARDLAVAVEAGNASASA
# B28: HC2415 (peptide)
# chain: CAEVPCHRPHAGNASASA
# B29: HC269 (peptide)
# chain: CAADAILHTPAGNASASA
# B30: TR3 (peptide)
# chain: CAIEPRSFSQAGNASASA
# B31: HC51 (peptide)
# chain: CATTPKSGSWAGNASASA
# B32: FS-2285 (peptide)
# chain: CARPRRYLYQAGNASASA
# B33: HC1448 (peptide)
# chain: CAKPARLIVFAGNASASA
# B34: FS-3229 (peptide)
# chain: CARPRRSIVFAGNASASA
# B35: HC2493 (peptide)
# chain: CASRPCSAHLAGNASASA
# B36: FS-3078 (peptide)
# chain: CARSFRTASVAGNASASA
# B37: FS-1839 (peptide)
# chain: CARRSRAASVAGNASASA
# B38: FS-2072 (peptide)
# chain: CARRNRSTSTAGNASASA
# B39: HC2291 (peptide)
# chain: CADDEVVTSTAGNASASA
# B40: FS-3203 (peptide)
# chain: CARRDRSTSIAGNASASA
# B41: FS-3179 (peptide)
# chain: CALRKRSSSTAGNASASA
# B42: FS-2299 (peptide)
# chain: CARRRRSSSVAGNASASA
# B43: FS-3068 (peptide)
# chain: CARRRRSSSTAGNASASA
# Target: furin, P09958
# Sequence (P09958 whole entry): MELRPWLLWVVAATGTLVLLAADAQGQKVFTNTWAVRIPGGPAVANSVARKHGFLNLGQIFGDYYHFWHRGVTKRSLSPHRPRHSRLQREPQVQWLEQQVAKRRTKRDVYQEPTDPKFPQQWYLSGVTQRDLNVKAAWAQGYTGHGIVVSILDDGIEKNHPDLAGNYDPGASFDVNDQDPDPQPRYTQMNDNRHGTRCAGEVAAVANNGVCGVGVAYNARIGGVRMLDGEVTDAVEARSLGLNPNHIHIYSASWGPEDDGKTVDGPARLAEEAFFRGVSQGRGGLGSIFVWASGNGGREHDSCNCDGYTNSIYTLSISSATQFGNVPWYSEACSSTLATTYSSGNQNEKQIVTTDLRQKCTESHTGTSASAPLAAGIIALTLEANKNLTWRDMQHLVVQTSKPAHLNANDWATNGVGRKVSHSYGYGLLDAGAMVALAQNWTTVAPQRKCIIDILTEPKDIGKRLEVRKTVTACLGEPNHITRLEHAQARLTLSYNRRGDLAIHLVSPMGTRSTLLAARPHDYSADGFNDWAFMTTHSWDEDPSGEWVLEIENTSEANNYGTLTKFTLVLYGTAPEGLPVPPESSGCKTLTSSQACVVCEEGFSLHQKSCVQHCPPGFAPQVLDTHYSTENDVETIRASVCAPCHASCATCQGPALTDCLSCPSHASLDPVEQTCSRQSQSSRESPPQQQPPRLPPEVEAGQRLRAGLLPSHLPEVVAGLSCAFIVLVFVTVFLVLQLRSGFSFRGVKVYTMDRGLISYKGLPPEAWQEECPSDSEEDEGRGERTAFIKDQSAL
# Assay: furin cleavage Z-score vs untreated control; higher = more cleavage, active = 3.5 or more, inactive = 1 or less, 8 variable residues between constant flanks
# Outline: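 Peptides 8 residues long, fused to a cDNA oligonucleotide, were fixed to magnetic beads by the N-terminus and exposed to purified furin. The 0.01 ml reactions contained 50 mM HEPES pH 7.5 with CaCl2 and NaCl at 1:10 enzyme:substrate and ran 7.5, 15 or 30 min. For the cleavage Z-score, log counts of sequenced released DNA were compared with furin-free reactions, lowess-adjusted and scaled by median absolute deviation.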
Sequence,furin cleavage Z-score (7.5 min),furin cleavage Z-score (15 min),furin cleavage Z-score (30 min)
B1,-2.01 (inactive),-0.768 (inactive),-2.01 (inactive)
B2,0.708 (inactive),-0.27 (inactive),-1.67 (inactive)
B3,-0.251 (inactive),-0.239 (inactive),-0.816 (inactive)
B4,-0.902 (inactive),-1.39 (inactive),-1.09 (inactive)
B5,0.374 (inactive),0.0643 (inactive),-1.17 (inactive)
B6,0.519 (inactive),0.202 (inactive),0.396 (inactive)
B7,10.2 (active),8.19 (active),8.7 (active)
B8,3.36,4.62 (active),3.66 (active)
B9,1.06,1.16,5.75 (active)
B10,1.97,0.695 (inactive),1.03
B11,0.78 (inactive),-0.809 (inactive),0.131 (inactive)
B12,0.0894 (inactive),2.91,5.31 (active)
B13,-1.27 (inactive),-1.36 (inactive),1.04
B14,-1.94 (inactive),0.23 (inactive),0.275 (inactive)
B15,0.0166 (inactive),-0.81 (inactive),0.0305 (inactive)
B16,0.387 (inactive),-0.0389 (inactive),0.307 (inactive)
B17,0.382 (inactive),1.16,0.668 (inactive)
B18,0.655 (inactive),2.37,0.185 (inactive)
B19,3.4,4.98 (active),3.64 (active)
B20,0.54 (inactive),-0.0908 (inactive),-2 (inactive)
B21,6.4 (active),8.65 (active),6.89 (active)
B22,0.592 (inactive),0.93 (inactive),0.391 (inactive)

Sequence,furin cleavage Z-score (7.5 min),furin cleavage Z-score (15 min),furin cleavage Z-score (30 min)
B23,-0.496 (inactive),-1.36 (inactive),-0.54 (inactive)
B24,0.0891 (inactive),0.798 (inactive),-1.17 (inactive)
B25,10.5 (active),9.5 (active),8.81 (active)
B26,9.55 (active),11 (active),8.87 (active)
B27,1.07,-0.796 (inactive),1.14
B28,0.403 (inactive),-0.336 (inactive),0.894 (inactive)
B29,0.255 (inactive),-1.84 (inactive),-0.719 (inactive)
B30,-0.606 (inactive),-1.14 (inactive),-0.409 (inactive)
B31,-0.56 (inactive),-0.574 (inactive),-0.879 (inactive)
B32,3.25,3.5,5.12 (active)
B33,0.00411 (inactive),-1.12 (inactive),-1.48 (inactive)
B34,4.51 (active),5.67 (active),7.41 (active)
B35,0.596 (inactive),1.57,0.79 (inactive)
B36,0.727 (inactive),0.141 (inactive),1.09
B37,1.46,1.72,3.72 (active)
B38,4.22 (active),6.96 (active),4.29 (active)
B39,0.608 (inactive),0.354 (inactive),-0.134 (inactive)
B40,-0.171 (inactive),0.756 (inactive),1.79
B41,0.00727 (inactive),0.0326 (inactive),-0.921 (inactive)
B42,3.15,3.17,3.52 (active)
B43,8.2 (active),7.85 (active),5.87 (active)
